Assay in all cases: NCI-60 one-dose screen, 48 h (100 = growth as untreated, 0 = no growth, -100 = all killed)
One assay relates to NCI-H23 lung. The conditions noted are these: 10 µM unless noted.
Another assay relates to NCI-H226 lung. The conditions noted are these: 10 µM unless noted.
A further assay relates to NCI-H322M lung. The conditions noted are these: 10 µM unless noted.
The subject of the next assay is HOP-62 NSCLC. The following applies: 10 µM unless noted.
A further assay concerns NCI-H460 lung. The conditions noted are these: 10 µM unless noted.
In another assay the test system is HOP-92 NSCLC. The following applies: 10 µM unless noted.
Another assay relates to 786-0 renal. The following applies: 10 µM unless noted.
The next assay concerns COLO 205 colon. The following applies: 10 µM unless noted.
Another assay concerns A549/ATCC NSCLC. The following applies: 10 µM unless noted.
In a further assay the test system is NCI-H522 lung. The conditions noted are these: 10 µM.

The panel holds about 83,000 compounds, 20% with a hit somewhere; the sample as a whole holds those more often.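 The test compound was applied at a single concentration to cells in 96-well plates for 48 hours, and percent growth was recorded.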 Unmarked numbers belong to inactive results. Calls of active or inactive are those of the source. The calls were made as follows: active = growth percent below 10; inactive = the rest.

As to `COc1ccc2[nH]c(=O)c(CNc3ccc(Nc4nccc(-c5ccc(Cl)cc5)n4)cc3)cc2c1`, the growth with NCI-H23 lung is 91.5%; in the assay on NCI-H226 lung, 91.7%; with NCI-H322M lung it was 87.6%; in the assay with HOP-62 NSCLC, 102%; with NCI-H460 lung it was 93.7%; in the assay on HOP-92 NSCLC, 87.1%. Also, the growth was 98% with 786-0 renal and 100% with COLO 205 colon.

As for `CCOc1cc(CCNS(=O)(=O)c2ccc(C)cc2)c(C(C)=O)cc1OCC`, the growth is 89.3% [100 µM] with NCI-H23 lung; 81% [100 µM] with NCI-H226 lung; 108% [100 µM] in the assay with NCI-H322M lung; 96.6% [100 µM] in the assay on HOP-62 NSCLC; 76.9% [100 µM] with NCI-H460 lung; 74.8% [100 µM] in the assay on A549/ATCC NSCLC. The growth in the assay on 786-0 renal was 74.9% [100 µM]; in the assay on COLO 205 colon it was 95.9% [100 µM].

On to `CC(C)Sc1nc(Cl)c(C#N)c(-c2ccc(F)cc2)n1`, for which the growth with NCI-H23 lung is 100%; with NCI-H226 lung, 103%; with NCI-H322M lung, 102%; with HOP-62 NSCLC, 109%; in the assay on NCI-H460 lung, 113%; in the assay on HOP-92 NSCLC, 92.2%. Further, the values for the growth in the assay on 786-0 renal and in the assay with COLO 205 colon were 96.4% and 115%, respectively.

Regarding `COc1ccc2cc(-c3nc4ccccc4[nH]3)c(=O)oc2c1`, the growth was 93.1% with NCI-H23 lung; 97.5% with NCI-H226 lung; 96.3% in the assay with NCI-H322M lung; 93.9% in the assay on HOP-62 NSCLC; 101% in the assay on NCI-H460 lung; 88.7% in the assay with NCI-H522 lung. Also, the growth in the assay with 786-0 renal is 98%; with COLO 205 colon it was 119%.

For the compound `Cc1c2oc3c(C)ccc(C(=O)OC(C)C4NC(=O)C(C(C)C)N(C)C(=O)CN(C)C(=O)C5CCCN5C(=O)C(C(C)C)NC4=O)c3nc-2c(C(=O)OC(C)C2NC(=O)C(C(C)C)N(C)C(=O)CN(C)C(=O)C3CCCN3C(=O)C(C(C)C)NC2=O)c(N)c1=O` (stereo not given), the growth was -7.25% (active) in the assay on NCI-H23 lung; -40.7% (active) in the assay on NCI-H226 lung; 1.84% (active) with NCI-H322M lung; -20.4% (active) in the assay with HOP-62 NSCLC; 5.45% (active) with NCI-H460 lung; -15.7% (active) in the assay with HOP-92 NSCLC. The growth with 786-0 renal is -11.9% (active); with COLO 205 colon, -63.8% (active).

Turning to `CC(NC(N)=S)c1ccccc1` (stereo not given), the growth is 110% with NCI-H23 lung; 101% in the assay with NCI-H226 lung; 97.8% in the assay on NCI-H322M lung; 85.6% with HOP-62 NSCLC; 101% in the assay with NCI-H460 lung; 102% in the assay with NCI-H522 lung. Also, the growth was 98% in the assay on 786-0 renal and 107% with COLO 205 colon.

Regarding `NS(=O)(=O)c1cc(C2(O)NC(=O)c3ccccc32)ccc1Cl` (stereo not given), the growth is 106% in the assay on NCI-H23 lung; 97.9% in the assay with NCI-H226 lung; 89.6% in the assay with NCI-H322M lung; 109% with HOP-62 NSCLC; 111% with NCI-H460 lung; 99.5% in the assay on NCI-H522 lung. The figures for the growth in the assay on 786-0 renal and in the assay with COLO 205 colon were 102% and 103%, respectively.

Consider `N#Cc1c(-c2ccccc2)cc(-c2ccccc2)n(CCC(=O)O)c1=O`, for which the growth with NCI-H23 lung is 72.9%; in the assay with NCI-H226 lung, 69.2%; with NCI-H322M lung, 91.2%; with HOP-62 NSCLC, 51.9%; in the assay with NCI-H460 lung, 45.3%; in the assay with A549/ATCC NSCLC it was 46.6%. In addition, the growth was 62.6% in the assay with 786-0 renal and 61.2% in the assay with COLO 205 colon.

With `O=[N+]([O-])c1ccc2[nH]cc(-c3c4ccccc4cc4[nH]c5ccc([N+](=O)[O-])cc5c34)c2c1`, the growth is 33.1% with NCI-H23 lung; 39.5% in the assay on NCI-H226 lung; 47.3% in the assay on NCI-H322M lung; 48.5% in the assay on HOP-62 NSCLC; 4.24% (active) in the assay with NCI-H460 lung; 44.7% in the assay on HOP-92 NSCLC. Also, the results for the growth in the assay with 786-0 renal and with COLO 205 colon were 1.4% (active) and 14%, respectively.

Take `O=C1c2cccc3c([N+](=O)[O-])ccc(c23)C(=O)N1CCCCl`: the growth in the assay with NCI-H23 lung was -74.8% [100 µM] (active); in the assay with NCI-H226 lung, -54.1% [100 µM] (active); with NCI-H322M lung it was -96.2% [100 µM] (active); with HOP-62 NSCLC, -92.4% [100 µM] (active); with NCI-H460 lung it was -34.7% [100 µM] (active); in the assay on A549/ATCC NSCLC, -73.7% [100 µM] (active). For the same compound, the results for the growth in the assay with 786-0 renal and with COLO 205 colon were -83.8% [100 µM] (active) and -80.4% [100 µM] (active), respectively.

On to `COc1ccc2c(c1)CC/C(=C\c1ccc(OCC(=O)Nc3nc4ccccc4s3)cc1)C2=O`, for which the growth in the assay with NCI-H23 lung was 79.5%; in the assay with NCI-H226 lung it was 90.4%; with NCI-H322M lung, 98.6%; in the assay on HOP-62 NSCLC, 83.2%; in the assay with NCI-H460 lung, 113%; in the assay with HOP-92 NSCLC, 61.1%. Besides, the figures for the growth in the assay on 786-0 renal and in the assay with COLO 205 colon were 92.3% and 122%, respectively.

Regarding `Nc1nc(SCc2cccnc2)c2ncn(C3OC(CO)C(O)C3O)c2n1` (stereo not given), the growth in the assay with NCI-H23 lung was 97.9%; with NCI-H226 lung, 94.9%; in the assay with NCI-H322M lung it was 108%; with HOP-62 NSCLC it was 85.7%; in the assay with NCI-H460 lung it was 96.6%; with HOP-92 NSCLC, 78.1%. Besides, the growth in the assay with 786-0 renal was 103%; with COLO 205 colon it was 114%.

Turning to `COC(=O)C1CCN(S(=O)(=O)c2ccc(-c3ccccc3)cc2)CC1`, the growth in the assay on NCI-H23 lung was 97.7%; in the assay on NCI-H226 lung, 93.3%; in the assay with NCI-H322M lung, 116%; in the assay with HOP-62 NSCLC, 113%; in the assay on NCI-H460 lung, 110%; in the assay on HOP-92 NSCLC it was 86.8%. Moreover, the growth with 786-0 renal was 113%; in the assay on COLO 205 colon, 108%.

As for `CSc1nc(N)c2c(n1)N(C)C=NS2(=O)=O`, the growth with NCI-H23 lung is 105%; in the assay on NCI-H226 lung, 101%; with NCI-H322M lung, 114%; with HOP-62 NSCLC it was 123%; in the assay with NCI-H460 lung, 115%; with NCI-H522 lung it was 105%. The growth in the assay with 786-0 renal is 108%; in the assay with COLO 205 colon, 101%.

Regarding `CC[n+]1c(/C=C/c2ccc(N3CCCC3)cc2)cccc1/C=C/c1ccc(N2CCCC2)cc1`, the growth is -67.9% (active) in the assay on NCI-H23 lung; -65.7% (active) in the assay with NCI-H226 lung; -86.7% (active) in the assay on NCI-H322M lung; -54.4% (active) in the assay on HOP-62 NSCLC; -84.3% (active) with NCI-H460 lung; -83.2% (active) in the assay on NCI-H522 lung. Also, the growth in the assay on 786-0 renal was -82.3% (active); in the assay with COLO 205 colon, -83.1% (active).

Values taken from PubChem BioAssay (NCI).
